{"source": "PubChem BioAssay", "note": "Active and inactive are the calls of the source."}
{"assay": "E. coli acrAB mutant growth effects, primary screen, E. coli filamentation inducers, strain DRC39, OD650, 48 h (AID 1179);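 note: screen aims at cell division blockers that make cells filament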", "conditions": "E. coli DRC39 delta-acrAB growth, higher = more signal, called active from +8 up or from −8 down"}
{"smiles": "C=CC[C@@]1(C(=O)N2CCCCC2)N=C(c2ccc(OCCCO)cc2)O[C@@H]1c1ccccc1", "z-score": "-0.155 (inactive)"}
{"smiles": "COCCCNC(=O)[C@@H]1c2ccccc2C(=O)N(Cc2ccccc2C(F)(F)F)[C@H]1c1ccc(CO)cc1", "z-score": "0.0948 (inactive)"}
{"smiles": "COc1ccc([Si](C)(C)[C@H]2[C@H](CCO)O[C@@]3(C(=O)N(Cc4cccc(N5CCCCC5=O)c4)c4ccccc43)[C@@H]2C)cc1", "z-score": "1.26 (inactive)"}
{"smiles": "O=C1C[C@@](C(=O)NCC(F)(F)F)(c2ccc([N+](=O)[O-])cc2)[C@@H](c2ccc(CO)cc2)N1C1CCCCC1", "z-score": "0.0421 (inactive)"}
{"smiles": "COC(=O)[C@@]1(Cc2ccc(OC)cc2)[C@H]2c3cc(C(=O)N(C)C)n(CCc4c[nH]c5ccc(O)cc45)c3C[C@H]2CN1C(=O)c1ccccc1", "z-score": "0.301 (inactive)"}
{"smiles": "CC(C)c1ccc(NN2C(C(O)c3ccco3)C=CC3C(=O)N(c4ccccc4)C(=O)C32)cc1", "note": "(stereo unspecified)", "z-score": "0.245 (inactive)"}
{"smiles": "COC(=O)[C@@]1(Cc2ccc(OC)cc2)[C@H]2c3cc(C(=O)N(C)C)n(Cc4nc5ccccc5[nH]4)c3C[C@H]2CN1C(=O)c1ccccc1", "z-score": "-1.18 (inactive)"}
{"smiles": "CN1C(=O)[C@@]2(CCS(=O)(=O)c3ccccc3)N=C(c3ccc(OCCCO)cc3)O[C@H]2c2ccccc21", "z-score": "0.946 (inactive)"}
{"smiles": "O=C1O[C@@H](c2ccccc2)[C@@H](c2ccccc2)N2[C@@H](c3ccc(O)cc3)[C@]3(C(=O)Nc4ccccc43)[C@@H](C(=O)Nc3nc4ccccc4s3)[C@H]12", "z-score": "0.251 (inactive)"}
{"smiles": "CC(C)NC(=O)[C@@]1(C)c2ccccc2C(=O)N(C(C)C)[C@H]1c1ccc(CO)cc1", "z-score": "-0.611 (inactive)"}
{"smiles": "COC(=O)[C@@]1(Cc2ccccc2)[C@H]2c3cc(C(=O)N4CCCC4)[nH]c3C[C@H]2CN1C(=O)c1ccccc1", "z-score": "-0.548 (inactive)"}
{"assay": "RPMI8226 myeloma cell viability, profiling panel, resazurin fluorescence, basal, 24 h, PK04 Diversity Set (AID 1180);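 note: RPMI8826 multiple myeloma cell line at 5000 cells per well; test concentration not given here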", "conditions": "higher = more signal"}
{"smiles": "O=C1O[C@@H](c2ccccc2)[C@@H](c2ccccc2)N2[C@@H](c3ccc(O)cc3)[C@]3(C(=O)Nc4ccc(C#CCCO)cc43)[C@@H](C(=O)Nc3nc4ccccc4s3)[C@H]12", "z-score": 0.73}
{"smiles": "C=CCOC(=O)[C@@H]1[C@H]2C(=O)O[C@H](c3ccccc3)[C@H](c3ccccc3)N2[C@H](c2ccc(OCCOC(=O)[C@H]3C[C@H]4C(=O)N[C@@H](CCCCN(C)C)C(=O)N4[C@H]3c3cccc(OCCO)c3)cc2)[C@@]12C(=O)Nc1ccc(I)cc12", "z-score": -0.209}
{"smiles": "Cc1c(NC(=O)/C(C#N)=C/C=C/c2ccc(N(C)C)cc2)c(=O)n(-c2ccccc2)n1C", "z-score": 1.08}
{"smiles": "O=C1C2C=CC(C(O)c3cc(C(F)(F)F)cc(C(F)(F)F)c3)N(Nc3ccc([N+](=O)[O-])cc3)C2C(=O)N1c1ccccc1", "note": "(stereo unspecified)", "z-score": -2.18}
{"smiles": "O=C1NC(=O)C2C1C=CC(C(O)c1cc(C(F)(F)F)cc(C(F)(F)F)c1)N2Nc1ccc(Cl)cc1Cl", "note": "(stereo unspecified)", "z-score": -2.37}
{"smiles": "CO[C@H]1O[C@H](CO)[C@@H](OC(=O)Nc2ccccc2-c2ccccc2)[C@H](OC(=O)Nc2ccc3c(c2)OCO3)[C@@H]1OC(=O)Nc1ccc2c(c1)OCO2", "z-score": -1.12}
{"smiles": "Cc1ccc(F)cc1S(=O)(=O)N[C@@H]1CCN(Cc2ccc(Oc3ccccc3)cc2)C1", "z-score": -0.942}
{"smiles": "CCOC(=O)C1=CC[C@@H](c2ccccc2)N(S(=O)(=O)c2ccc(C)cc2)C1", "z-score": -2.53}
{"smiles": "Cc1ccc(S[C@]2(C(=O)NCC(F)(F)F)CC(=O)N(Cc3ccccc3)[C@@H]2c2ccc(CO)cc2)cc1", "z-score": 0.342}
{"smiles": "CC(C)CNC(=O)[C@@H]1c2ccccc2C(=O)N(Cc2cc(F)cc(C(F)(F)F)c2)[C@H]1c1ccc(CO)cc1", "z-score": 1.16}
{"smiles": "CCN(CC)c1ccc(N2CC=CC34O[C@@H]5/C=C\\CCC(C)OC(=O)C5[C@H]3C(=O)N(CCO)[C@@H]4C2=O)cc1", "note": "(stereo partly specified)", "z-score": -0.833}
{"smiles": "COc1ccccc1CN1C(=O)c2ccccc2[C@@H](C(=O)NC(C)C)[C@@H]1c1ccc(CO)cc1", "z-score": 1.17}
{"smiles": "[N-]=[N+]=NCc1ccccc1[C@H]1OC(c2ccc(OCCCO)cc2)=N[C@@]1(CCS(=O)(=O)c1ccccc1)C(N)=O", "z-score": -0.134}
{"smiles": "C=CCOC(=O)[C@@H]1[C@H]2C(=O)O[C@H](c3ccccc3)[C@H](c3ccccc3)N2[C@H](c2ccc(OCCOC(=O)[C@H]3C[C@H]4C(=O)N[C@@H](CCCC[N+](C)(C)C)C(=O)N4[C@H]3c3ccc(O)cc3)cc2)[C@@]12C(=O)Nc1ccc(I)cc12", "z-score": -0.578}
{"smiles": "C=C(CCCC)/C(=C/C[C@@H](OC(C)=O)c1ccc(CO)o1)c1cc(C(=O)OC)ccc1OC", "z-score": 0.0716}
{"smiles": "CC(C)C(O)C1C=CC2C(=O)N(C)C(=O)C2N1N(c1ccccc1)c1ccccc1", "note": "(stereo unspecified)", "z-score": -0.583}
{"smiles": "C=CCNC(=O)[C@@H]1[C@H]2C(=O)O[C@H](c3ccccc3)[C@H](c3ccccc3)N2[C@H](c2ccc(OCCO)cc2)[C@@]12C(=O)N(C(=O)OCCOC)c1ccc(C#CC3=CCCCC3)cc12", "z-score": -1.66}
{"smiles": "COCCOC(=O)N1C(=O)[C@@]2(c3cc(C#Cc4ccc(OC)cc4)ccc31)[C@H](C(=O)N1CCCCCCC1)[C@H]1C(=O)O[C@H](c3ccccc3)[C@H](c3ccccc3)N1[C@@H]2c1ccc(O)cc1", "z-score": -0.206}
{"smiles": "COC(=O)Cn1c(C(=O)N2CCCC2)cc2c1C[C@H]1CN(C(=O)c3ccccc3)[C@@](Cc3ccc(F)cc3)(C(=O)OC)[C@@H]21", "z-score": 0.303}
{"smiles": "NCCCCCNC(=O)[C@@H]1C[C@@H]2C(=O)N[C@@H](CCCCN)C(=O)N2[C@@H]1c1cccc(OCCO)c1", "z-score": 1}
{"smiles": "Cc1ccc(S[C@]2(C(=O)NC(C)C)CC(=O)N(Cc3ccccc3C(F)(F)F)[C@@H]2c2ccc(CO)cc2I)cc1", "z-score": -2.09}
{"smiles": "COCCOC(=O)N1C(=O)[C@@]2(c3cc(C#CC4(O)CCCCCC4)ccc31)[C@H](C(N)=O)[C@H]1C(=O)O[C@H](c3ccccc3)[C@H](c3ccccc3)N1[C@@H]2c1ccccc1OCCO", "z-score": -6.48}
{"smiles": "C=CC[C@H](OC(=O)Nc1ccc(OC)cc1)c1ccc(O)c2ccccc12", "z-score": -4.15}
{"smiles": "COCC(=C=CC[C@H](O)c1cccc(OCCO)c1)C[C@H](O)c1ccccn1", "z-score": 1.66}
{"smiles": "C=CC[C@@]1(C(=O)N2CCCCC2)N=C(c2ccc(OCCCO)cc2)O[C@@H]1c1ccccc1", "z-score": 1.02}
{"smiles": "COCCCNC(=O)[C@@H]1c2ccccc2C(=O)N(Cc2ccccc2C(F)(F)F)[C@H]1c1ccc(CO)cc1", "z-score": 1.48}
{"smiles": "COc1ccc([Si](C)(C)[C@H]2[C@H](CCO)O[C@@]3(C(=O)N(Cc4cccc(N5CCCCC5=O)c4)c4ccccc43)[C@@H]2C)cc1", "z-score": -4.57}
{"smiles": "O=C1C[C@@](C(=O)NCC(F)(F)F)(c2ccc([N+](=O)[O-])cc2)[C@@H](c2ccc(CO)cc2)N1C1CCCCC1", "z-score": -0.12}
{"smiles": "COC(=O)[C@@]1(Cc2ccc(OC)cc2)[C@H]2c3cc(C(=O)N(C)C)n(CCc4c[nH]c5ccc(O)cc45)c3C[C@H]2CN1C(=O)c1ccccc1", "z-score": -2.36}
{"smiles": "CC(C)c1ccc(NN2C(C(O)c3ccco3)C=CC3C(=O)N(c4ccccc4)C(=O)C32)cc1", "note": "(stereo unspecified)", "z-score": -0.695}
{"smiles": "COC(=O)[C@@]1(Cc2ccc(OC)cc2)[C@H]2c3cc(C(=O)N(C)C)n(Cc4nc5ccccc5[nH]4)c3C[C@H]2CN1C(=O)c1ccccc1", "z-score": -2.51}
{"smiles": "CN1C(=O)[C@@]2(CCS(=O)(=O)c3ccccc3)N=C(c3ccc(OCCCO)cc3)O[C@H]2c2ccccc21", "z-score": -1.09}
{"smiles": "O=C1O[C@@H](c2ccccc2)[C@@H](c2ccccc2)N2[C@@H](c3ccc(O)cc3)[C@]3(C(=O)Nc4ccccc43)[C@@H](C(=O)Nc3nc4ccccc4s3)[C@H]12", "z-score": -4.69}
{"smiles": "CC(C)NC(=O)[C@@]1(C)c2ccccc2C(=O)N(C(C)C)[C@H]1c1ccc(CO)cc1", "z-score": -0.43}
{"smiles": "COC(=O)[C@@]1(Cc2ccccc2)[C@H]2c3cc(C(=O)N4CCCC4)[nH]c3C[C@H]2CN1C(=O)c1ccccc1", "z-score": -0.183}
